FLuc modulator: counter-screen for miR-21 project: firefly luciferase inhibitors or activators | Potency, µM (highest dose often 57.5 µM), inactives show at the highest dose activity change, negative = inhibition, usual class: inhibitors | purified FLuc, Km substrates, luminescence inhibition | AID 588342 | P08659 | 360,000 tested, 6.9% active;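 also: plate controls were vehicle for no effect and reference inhibitor for full effect; nearly all actives have a fitted effect of over 55% in size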
Target sequence (P08659 whole entry, looked up): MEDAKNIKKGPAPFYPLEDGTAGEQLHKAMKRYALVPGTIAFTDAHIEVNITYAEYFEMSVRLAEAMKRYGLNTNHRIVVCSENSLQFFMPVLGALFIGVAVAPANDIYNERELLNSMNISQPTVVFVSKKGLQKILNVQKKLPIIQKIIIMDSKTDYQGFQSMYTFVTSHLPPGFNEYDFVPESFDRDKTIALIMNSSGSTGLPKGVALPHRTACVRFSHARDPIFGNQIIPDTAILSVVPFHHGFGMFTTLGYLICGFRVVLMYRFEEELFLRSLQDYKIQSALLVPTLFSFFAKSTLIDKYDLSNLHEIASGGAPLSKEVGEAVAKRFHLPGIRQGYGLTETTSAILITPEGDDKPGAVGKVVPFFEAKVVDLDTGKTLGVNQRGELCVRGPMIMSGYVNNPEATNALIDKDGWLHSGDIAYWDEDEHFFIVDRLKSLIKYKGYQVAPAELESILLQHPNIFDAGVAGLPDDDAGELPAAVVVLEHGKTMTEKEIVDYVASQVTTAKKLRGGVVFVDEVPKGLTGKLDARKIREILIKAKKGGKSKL
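Biochemical qHTS of compounds, final roughly 60 µM downward over six points, against 10 nM purified firefly luciferase using Km concentrations of substrates (10 uM D-luciferin, 10 uM ATP) in Tris acetate pH 7.5 buffer; luminescence output.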
ELG1 genotox: genotoxicity induction in ELG1-luciferase HEK293T cells; HEK293T ELG1-luciferase reporter, luminescence, 16 h; Potency, µM (titrated, usually from 46 µM), for the others: at the top dose activity change, positive = activation, usual class: activators; 330,000 tested, 1.3% active; AID 504466; also: % of control where 0% means no effect; nearly all actives have a fitted effect of over 60% in size
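HEK293T cells expressing luciferase-tagged ELG1 were exposed to compound or DMSO vehicle for 16 hr at 37 °C and 5% CO2. Luciferase activity was then measured with ONE-Glo after 30 min at room temperature.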
Rab9 prom act: activators of Rab9 promoter | Huh7 Rab9 promoter-luciferase reporter, luminescence, 24 h | 320,000 tested, 2.8% active | Potency, µM (highest dose often 9.22 µM), inactives show at the highest dose activation, negative = inhibition, usual class: activators; also: % of control where 0% means no effect; nearly all actives have a fitted effect of over 60% in size
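Huh7 cells stably carrying Rab9 promoter–luciferase reporter, plated 1500 cells/well, compound added after 2 h and incubated 24 h at 37 °C; luciferase luminescence then read after 10 min with detection reagent.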
SMN2 splice up: increases expression of the SMN2 splice variant. Potency, µM (top dose mostly 46.1 µM), inactives show at the top dose activity change, positive = activation, hits mostly activators. AID 1458. HEK293 SMN2-luciferase splicing reporter, luminescence, 30-36 h. 210,000 tested, 2.8% active; also: % of control where 0% means no effect; nearly all actives have a fitted effect of over 55% in size
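HEK293 cells carry an SMN2 minigene-luciferase reporter in which exon 7 inclusion puts luciferase in frame. Cells were seeded at 2000 cells/well, attached for 10-12 hours, then exposed to compounds for 30-36 hours at 37C before ONE-Glo luminescence.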
NPC1 prom act: activates the NPC1 promoter. Huh7 NPC1 promoter luciferase reporter, 24 h. Potency, µM (doses to about 9.22 µM), without a hit: at the top dose activation, hits mostly activators. 320,000 tested, 2.4% active. AID 485313; also: % of control where 0% means no effect; nearly all actives have a fitted effect of over 60% in size
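Luminescence read-out of NPC1 promoter-driven luciferase in stably transfected Huh7 cells; compounds delivered in DMSO and left 24 h at 37C, 5% CO2, qHTS titration format.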
ELG1 DNA repair: blocks ELG1-dependent DNA repair in HEK293T cells; HEK293T ELG1-luciferase reporter, luminescence, 16 h; DNA damage induced by 5-fluorouridine; Potency, µM (titrated, usually from 46.1 µM), without a hit: at the highest dose activity change, negative = inhibition, usual class: inhibitors; 330,000 tested, 2.3% active; also: % is scaled to controls: 0 for no effect and ±100 for the full control effect; nearly all actives have a fitted effect of over 55% in size
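In this reporter screen, reduction of luminescence relative to DMSO vehicle indicated activity. Compounds and 5-fluorouridine were added together to 2,000 cells per well, incubated for 16 hr at 37 °C, then developed with ONE-Glo.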
An asterisk follows results filed as active; ? = inconclusive; . = not tested or not shown; [ ] = another dose, or the depositor's remark. In the library only some 9.3% were active in any assay of this set; here they are far more common. Calls follow the shape of the dose curve; as a rule, active = well fitted curve in the direction sought with a large enough effect; inconclusive = small, poorly fitted or top-dose-only effect, or another doubt; inactive = no such curve, though single readings can be large; an effect the other way counts as inactive or inconclusive. Potency is read from the fitted curve at half-maximal effect.

SMILES	FLuc modulator	ELG1 genotox	Rab9 prom act	SMN2 splice up	NPC1 prom act	ELG1 DNA repair
CN1CCN(C(=O)c2cc(-c3cccc(Cl)c3)on2)CC1	?	11%	6.3µM*	.	?	?
CN(C)c1nc(Oc2ccc(/C=N/O)cc2)nc(N(C)C)n1	0%	-4%	0%	-2%	-3%	0%
COc1cccc(NC(=O)CNS(=O)(=O)c2ccc(Cl)cc2)c1	1%	0%	-2%	-6%	1%	-13%
C=CC[C@@H](CC(=O)NCCO)C(=O)N[C@H](COC(=O)[C@H](CC=C)CC(=O)OC(C)(C)C)Cc1c[nH]c2ccccc12	.	0%	.	.	.	-12%
O=C(NCc1ccccc1)c1cccc(Br)n1	4%	-1%	1%	-25%	-1%	?
CC(C)=CCN1CCN(Cc2cnc(N3CCCC3)s2)CC1CCO (centres undefined)	-1%	-2%	8%	.	-1%	1%
CN(C(=O)CSc1nnc(Nc2ccccc2)s1)c1c(N)n(Cc2ccccc2)c(=O)[nH]c1=O	-29%	1%	-2%	.	2%	4%
CCc1ccc(-c2nc(SCC(=O)NCC3CCCO3)c(-c3ccc(C)cc3)[nH]2)cc1 (centres undefined)	4%	.	.	10%	.	.
CCCn1nc(NC(=O)c2cccs2)c2cc3cc(C)ccc3nc21	6.7µM*	-3%	-1%	.	6%	?
CC(=O)Nc1ccc2nc(NC(=O)c3ccco3)sc2c1	11µM*	?	2µM*	.	1.4µM*	?
CCOC(=O)C1=C(CC)Nc2ccccc2N=C1NC(=O)c1oc2ccccc2c1C	-1%	-14%	-3%	-39%	1%	?
c1ccc(N2CCN(c3cnc4ccccc4n3)CC2)cc1	3.4µM*	1%	1.1µM*	3.5µM*	1.6µM*	?
Cc1cccc(NC(=O)CSc2cn(CC(=O)N3CCC(C)CC3)c3ccccc23)c1C	-13%	.	.	.	.	.
c1ccc(-n2ncc3c(N4CCC5(CC4)OCCO5)ncnc32)cc1	13µM*	4.1µM*	?	13µM*	2.5µM*	?
N#Cc1ccsc1NC(=O)COC(=O)c1ccc(Br)o1	.	4%	.	.	.	?
COCCN(C(=O)CSc1nnc(Nc2ccc(C)cc2)s1)c1c(N)n(CC(C)C)c(=O)[nH]c1=O	11µM*	2%	-1%	12%	-2%	9%
CNc1ccccc1C(=O)OCC(=O)c1ccc(F)cc1	5.4µM*	12%	23%	-6%	20%	?
CCOC(=O)C1CCCN(c2ncnc3c2cnn3-c2cccc(C)c2)C1 (centres undefined)	24µM*	?	28%	17%	24%	?
CCC(NC(=O)CSc1nnnn1C1CC1)c1ccc(Br)cc1 (centres undefined)	9%	3%	-5%	.	-2%	15%
O=C(O)c1ccccc1Nc1ccc([N+](=O)[O-])cc1	?	-2%	?	7.1µM*	19%	?
Cc1ccc(Cl)cc1N1CCN(C(=O)C(C)n2ncn3cccc3c2=O)CC1 (centres undefined)	1%	-8%	5%	.	2%	-19%
O=C(OCC(=O)N1CCN(C(=O)c2ccco2)CC1)c1cn(-c2ccccc2)nc1-c1ccccc1	17µM*	-4%	-4%	-11%	1%	?
COc1ccc2c(c1)CC/C2=N\NC(=O)c1ccccc1	12µM*	?	?	16µM*	?	?
COc1cccc(/C=N/NC(=O)c2[nH]c(C)c(C(=O)N/N=C/c3cccc(OC)c3)c2C)c1	?	-5%	10%	-28%	5%	21µM*
O=C(CCNC(=O)c1ccco1)Nc1nc2ccccc2s1	?	9%	?	.	26%	?
SMILES	FLuc modulator	ELG1 genotox	Rab9 prom act	SMN2 splice up	NPC1 prom act	ELG1 DNA repair
NC(=O)C1CC(=O)N(c2ccc(OCc3ccc(F)cc3)cc2)C1 (centres undefined)	?	18µM*	?	.	2.5µM*	?
CC(NC(N)=O)C(=O)OCC(=O)c1ccc(-c2ccccc2)cc1 (centres undefined)	12µM*	7%	18%	26%	10%	?
Cc1nc(N2CCN(c3ccccn3)CC2)c2c(C)c(C(=O)N3CCN(c4ccc(F)cc4)CC3)sc2n1	1%	-22%	-14%	.	-7%	23µM*
CCOC(=O)c1ccc(NC(=O)N2CCCCC2)cc1	13µM*	10µM*	3.2µM*	?	2.5µM*	?
Cc1ccc(-n2ncc3c(=O)n(CC(N)=O)cnc32)cc1C	-19%	6%	11%	.	8%	?
CC(C)OCC(O)CN1CCN(CCN2C(=O)c3cccc4cccc(c34)C2=O)CC1 (centres undefined)	4%	3%	-3%	.	-1%	-1%
CCCC(CCC)c1nnc(NC(=O)c2ccco2)s1	-1%	1%	0%	.	0%	-2%
C=CCOC(=O)C1=C(C)NC(=O)NC1c1cn(-c2ccccc2)nc1-c1cccs1 (centres undefined)	-2%	-3%	-9%	-1%	-5%	?
COc1ccc(NC(=O)Nc2nnc(-c3ccncc3)s2)cc1	?	-18%	?	-18%	26%	?
COc1ccc(N2CCN(c3cnc4ccccc4n3)CC2)cc1	13µM*	?	?	?	?	?
O=C(Nc1ccc(F)cc1)C1CCCCC1	-4%	2%	18%	-12%	3%	?
Oc1ccc(N=C/C=C/c2ccc(Br)cc2)cc1-c1nc2ccccc2s1	7.6µM*	?	?	-1%[1.84 µM]	3.2µM*	?
CC(CCn1cccn1)NC(=O)c1cc(COc2ccc(F)cc2Cl)on1 (centres undefined)	17µM*	1%	2%	.	-2%	?
Cc1ccc(S(=O)(=O)CCC(=O)OCc2nc(N)nc(Nc3ccccc3C)n2)cc1	2%	1%	-2%	.	-3%	21%
COc1cc(/C=N\NC(=O)c2sc(N)nc2C)cc(OC)c1OC	15µM*	7%	12%	10%	0%	-11%
c1cncc(CNc2ncnc3sc4c(c23)CCC4)c1	-5%	-15%	-4%	.	3%	?
CCOc1ccc(CN(C(=O)c2cc3ccccc3oc2=O)C2CCS(=O)(=O)C2)cc1 (centres undefined)	12µM*	?	3.2µM*	.	?	?
Cc1ccccc1C(=O)OCc1cc(=O)n2nc(C(C)C)sc2n1	17µM*	.	.	.	.	.
Fc1cccc2sc(Nc3nnc(-c4ccco4)o3)nc12	11µM*	2.6µM*	2.5µM*	3.5µM*	4µM*	?
c1ccc2nc(-c3ccncc3)ccc2c1	?	?	?	20%	?	?
